Bioassay records: PubChem BioAssay, several laboratories
CF NFkB inh: inhibitors of cystic fibrosis induced NF-kB | KKLEB NF-kB-GFP reporter, PAF-induced, GFP fluorescence overnight | AID 588850 | 360,000 tested, 0.86% active | inhibition, % at 5 µM;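 active = at least 50% inhibition at 5 µM, scaled per plate between neutral and stimulator controls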;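 note: PAF is a Pseudomonas aeruginosa culture filtrate used as stimulus; plate controls were PAF-stimulated DMSO wells for no effect and unstimulated DMSO wells for full effect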
KKLEB tox: reduces viability of KKLEB cystic fibrosis airway cells; KKLEB CF airway cells viability, ATPlite luminescence, overnight; stronger effect = lower value; cells stimulated with P. aeruginosa culture filtrate; 360,000 tested, 0.36% active; activity change (cytotoxicity), % at 5 µM;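 active = corrected activity change at or below -50% at 5 µM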
HIF-2a inh: inhibitors of HIF-2a. 786-0 RCC cells HIF-2a reporter, luciferase luminescence, overnight. inhibition, % at 18.8 µM. 360,000 tested, 0.72% active. AID 624352;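 active = inhibition of the luminescence signal of 40% or more relative to plate controls, in a single-dose primary screen at 18.75 µM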
TRPM1 prom inh: MITF TRPM1 promoter inhibition in SK-MEL-5 cells; inhibition, % at 12.5 µM; SK-MEL-5 TRPM1 promoter luciferase, 24 h; AID 488899; 330,000 tested, 0.83% active;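 active = mean inhibition across replicates of 60% or more, whatever share of single replicates reaches that level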
Peg3 prom inh: Peg3 promoter activity inhibition | HeLa PEG-Prom luciferase reporter, luminescence, overnight | inhibition, % at 20 µM | 360,000 tested, 1.7% active | AID 588405;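 active = inhibition of at least 50% at 20 µM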
CHOP inhibitor: CHOP inhibition in unfolded protein response | CHO-K1 CHOP-promoter luciferase, tunicamycin-induced, 15-18 h | inhibition, % at 10 µM | AID 2732 | 220,000 tested, 3.8% active;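 active = compounds that reduced the stress-induced luciferase reporter signal by more than about 70% of percent inhibition, limit read from the data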;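 note: 0% = tunicamycin plus vehicle and 100% = wells without tunicamycin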
Active calls of the source: *; nt = not tested or not shown. The list is not random: actives were taken first. Their share in the collection is about 4.3%.

SMILES	CF NFkB inh	KKLEB tox	HIF-2a inh	TRPM1 prom inh	Peg3 prom inh	CHOP inhibitor
CC(=O)Nc1ccccc1-c1nnn(CC(=O)Nc2ccc3c(c2)OCCO3)n1	5.9	-9.8	-2.9	6.2	14.1	58.4
COc1c(C)cc(C(=O)C2CCCN(C(=O)CCc3scnc3C)C2)cc1C (configuration not stated)	-17.5	-0.4	14.3	11.3	12.9	14.1
Cc1ccc(-c2ccc(=O)n(CC(=O)NCCN(CC(C)C)CC(C)C)n2)cc1	8.7	-1.5	-3.3	7.5	-12.7	nt
COc1cc(/C=c2\sc3nc(-c4ccncc4)nn3c2=O)ccc1OC(C)=O	nt	nt	nt	nt	nt	106.6*
COc1ccccc1C(=O)N1CCCC(C)(C(=O)NS(=O)(=O)C2CC2)C1 (configuration not stated)	14.6	-7.1	8.1	nt	-16.9	nt
COc1ccc(OC)c(-c2csc(N3CCC(c4ccccc4)CC3)n2)c1	10.2	3.6	8.8	3.2	6.1	24.2
Cc1cc(C(N)=O)c2ccccc2n1	8.5	10.5	12.2	0.1	13.4	4.8
O=C(Nc1c(F)cccc1F)c1cnc(N2CCN(c3ccccn3)CC2)c2ccccc12	-27.3	-4.6	-7.7	29.7	72.5*	35.7
Cn1cc(CN2CCC(C(=O)NC(c3ccc(-c4ccccc4)cc3)c3cnccn3)CC2)c2ccccc21 (configuration not stated)	37.6	-27.6	-29.8	nt	107.2*	nt
CC(C)n1c(SCC(=O)Nc2nc3ccccc3s2)nc2c1c(=O)n(C)c(=O)n2C	8.2	-13.7	6.0	-4.2	29.0	20.9
Cc1nc(N)nc(N)c1-c1ccc(Cl)c(Cl)c1	10.5	-9.7	21.7	37.7	23.5	nt
O=C(Nc1cccc2ccccc12)c1ccc([N+](=O)[O-])o1	82.7*	-23.9	31.0	53.8	37.4	nt
CC(=O)c1c(C)[nH]c(C(=O)COc2ccc3ccc(=O)oc3c2)c1C	-28.2	-1.7	-1.3	-0.5	68.2*	nt
CCCC[C@@H]1CNC(=O)C(=O)N1CCCCC1CCCCC1	nt	nt	5.3	nt	nt	nt
O=C(NCc1ccc(F)cc1)c1cc(C2CCCCN2S(=O)(=O)c2ccc(F)cc2F)on1 (configuration not stated)	-14.2	10.9	11.3	nt	6.4	nt
COc1ccc(CC(=O)Nc2nn(C)c3nc4c(C)cccc4cc23)cc1	8.8	-11.2	10.2	nt	25.6	80.6*
CN(C)CCCN(C(=O)c1ccc2c(c1)CCCC2)c1nc2cc3c(cc2s1)OCO3	14.5	6.7	2.6	-4.3	57.4*	nt
COc1ccc(C(CCNCc2ccc(OC)c(OC)c2)c2ccc(F)cc2)cc1 (configuration not stated)	-2.4	9.0	13.1	5.6	-1.1	16.9
CCCOCc1ccc(O)c2ncccc12	19.1	-11.9	0.8	68.7*	42.4	-23.8
O=C(O)C1C2CCCCC2=C2CCCCC2C1C(=O)O (configuration not stated)	19.3	-13.7	23.5	-6.7	53.1*	-33.5
C/C(=N\NC(=O)CNc1cccc(C(F)(F)F)c1)c1ccc(Br)cc1	15.5	2.8	5.0	-7.6	8.0	94.1*
C[C@@H]1CCCCCCCCC(=O)OCCN(C(=O)OC(C)(C)C)[C@H](C)CCCCCCCCC(=O)OCCN1C(=O)OC(C)(C)C	-11.0	-3.3	11.7	6.7	4.3	nt
CN(Cc1nc(Cc2cccc(F)c2)no1)CC1CCOCC1	0.9	6.5	12.2	0.8	12.9	-2.2
Cn1c(=O)c(C(=O)COc2ccc(F)cc2Cl)c(N)n(Cc2ccccc2)c1=O	2.1	10.6	26.9	14.0	13.5	78.8*
CC1C(c2ccccc2)N(C)C(c2ccccc2)C(C)C1(O)C#Cc1ccccc1 (configuration not stated)	24.9	-18.0	0.2	6.3	61.6*	31.2
SMILES	CF NFkB inh	KKLEB tox	HIF-2a inh	TRPM1 prom inh	Peg3 prom inh	CHOP inhibitor
CCOc1cc(/C=C2/C(=O)ON=C2C)cc(Br)c1O	16.2	-2.2	5.1	22.2	17.4	nt
COc1cc(C(=O)NC(CCSC)C(=O)Nc2ccc(N3CCOCC3)cc2)cc(OC)c1OC (configuration not stated)	-31.9	14.1	3.9	nt	-6.4	nt
O=C1N(c2ccccc2C(F)(F)F)O[C@@]1(c1ccccc1)C1CCCC1	29.4	-1.8	21.8	3.7	69.5*	nt
C=C(C)COc1ccc(-c2nc(N)ncc2-c2ccc(OC)c(OC)c2)c(O)c1	31.8	-12.8	32.7	-6.5	4.0	nt
CO/N=C(\Cn1ncc(NC2CCCCC2)c(Br)c1=O)c1ccc(Cl)cc1	27.0	-0.7	13.8	9.7	25.3	84.1*
Cc1cc(C)c(NC(=O)c2cccc3c2C(=O)N(C2CCCCC2)C3)c(C)c1	6.5	0.9	14.6	13.2	55.9*	nt
C[C@H](CO)N1C[C@H](C)[C@@H](CN(C)C(=O)NC2CCCCC2)Oc2c(NS(=O)(=O)c3cn(C)cn3)cccc2C1=O	-6.8	2.2	4.7	-0.3	-2.1	nt
CC(C)(C)OC(=O)N1CCC(CC2CC(c3cccc(Br)c3)=NO2)(C(=O)NCC2CCCCC2)CC1 (configuration not stated)	nt	nt	nt	-12.0	nt	nt
CCCC[n+]1ccn(C2=C([O-])c3ccccc3C(=O)/C2=N\S(=O)(=O)c2ccccc2)c1	13.3	1.1	-4.6	96.0*	20.0	-3.1
Cc1cc(NC(=O)CN(C)CC(=O)Nc2ccc(F)c(F)c2F)no1	-21.5	9.2	4.8	-1.1	8.9	nt
Cc1ccc(NC(=O)C2(C)CCN2Cc2ccccc2OC(F)F)cc1 (configuration not stated)	14.3	-7.4	-15.6	nt	18.4	nt
COc1cccc(CC(=O)n2nc(N)c3cc4ccc(OC)cc4nc32)c1	-36.1	-2.3	-40.4	-30.9	39.7	95.1*
O=c1c2ccc(F)cc2sn1-c1ccccc1	54.1*	4.8	-47.5	nt	-95.1	nt
COc1c(Br)cc(Br)cc1/C=N/NC(=O)c1cccnc1	-13.0	-6.6	28.1	28.1	29.3	nt
OCCN(CCO)CC(O)COc1ccc(C23CC4CC(CC(C4)C2)C3)cc1 (configuration not stated)	19.6	-10.1	88.9*	51.0	24.0	26.9
Cc1ccc(NC(=O)CCc2nc3sc4c(c3c(=O)[nH]2)CCCC4)c(Br)c1	-8.9	7.1	11.9	2.8	28.2	nt
O=c1c(Br)c(N2CCCC2)cnn1-c1ccccc1	-8.9	4.3	-172.2	-17.9	-268.5	-17.3
O=C(N/N=C\C=C\c1ccc([N+](=O)[O-])o1)c1cccs1	-48.8	12.0	-6.1	82.6*	28.0	nt
Cc1ccc(NC(=O)Nc2nnc(Cc3ccc([N+](=O)[O-])cc3)s2)cc1C	47.9	-6.5	-58.3	-14.0	-56.7	40.5
